{"source": "PubChem BioAssay (Tox21)", "note": "Inconclusive results are not listed. Where a call stands in place of a potency, no number is given. The source made the active and inactive calls. Unless noted, the call rests on the fitted dose curve.", "data": [{"tested_on": "not listed separately", "test": "p53 small molecule agonists, cell-based qHTS assay: qHTS cell viability counter screen (AID 1963581); further: nearly all actives have a fitted effect of over 45% in size", "settings": "p53RE-bla HCT-116 viability, ATP luminescence, 16 h; series mostly up to 66 µM", "outline": "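qHTS counter screen: 16 h compound exposure at 37 C of p53RE-bla HCT-116 cells (4,000 per well, seeded 5 h prior), cell viability by ATP luminescence.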", "values": [{"smiles": "Clc1ccc(Cl)cc1", "Potency": "inactive"}, {"smiles": "FC(F)(F)c1ccc(Cl)cc1", "Potency": "inactive"}, {"smiles": "CCCCCCCCCBr", "Potency": "inactive"}, {"smiles": "COC(=O)NS(=O)(=O)c1ccc(N)cc1", "Potency": "inactive"}, {"smiles": "CC(O)CN1CCN(CC(=O)[O-])CCN(CC(=O)[O-])CCN(CC(=O)[O-])CC1.[Gd+3]", "note": "(centres undefined)", "Potency": "inactive"}, {"smiles": "Nc1cnn(-c2ccccc2)c(=O)c1Cl", "Potency": "inactive"}, {"smiles": "Cl[C@H]1OCCO[C@@H]1Cl", "Potency": "inactive"}, {"smiles": "O=[N+]([O-])c1cc(Cl)ccc1Cl", "Potency": "inactive"}, {"smiles": "c1nc[nH]n1", "Potency": "inactive"}, {"smiles": "COC[C@H](C)N(C(=O)CCl)c1c(C)csc1C", "Potency": "inactive"}, {"smiles": "CCC(=O)Nc1ccc(Cl)c(Cl)c1", "Potency": "inactive"}, {"smiles": "C=C(C)C(=O)OCC1CO1", "note": "(centres undefined)", "Potency": "inactive"}, {"smiles": "O=C(NC(=O)c1c(F)cccc1F)Nc1cc(Cl)c(OC(F)(F)C(F)C(F)(F)F)cc1Cl", "note": "(centres undefined)", "Potency": "inactive"}]}, {"tested_on": "not listed separately", "test": "p53 small molecule agonists, cell-based qHTS assay (AID 1963582; active means well fitted activation curve with a large enough effect in the signal ratio in the repeat runs, not every such curve was filed as active; the % refers to the signal ratio)", "settings": "HCT-116 p53RE-bla reporter, beta-lactamase FRET ratio, 16 h; series mostly up to 66 µM", "outline": "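Measured: fluorescence from cleaved LiveBLAzer substrate. System: p53RE-bla cells, 16 h compound treatment at 37 C, 2 h substrate step at room temperature.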", "values": [{"smiles": "CC(C)[N+](C)(CCC(C(N)=O)(c1ccccc1)c1ccccc1)C(C)C", "Potency": "inactive"}, {"smiles": "O=C(Cl)CCl", "Potency": "inactive"}, {"smiles": "COC(=O)c1ccccc1N", "Potency": "inactive"}, {"smiles": "CN(C)NC(=O)CCC(=O)O", "Potency": "inactive"}, {"smiles": "CN(C)C(=O)C(c1ccccc1)c1ccccc1", "Potency": "inactive"}, {"smiles": "ClCc1ccccn1", "Potency": "inactive"}, {"smiles": "CCCOC(=O)c1ccccc1C(=O)OCCC", "Potency": "inactive"}, {"smiles": "Cc1ccc(N)c(N)c1", "Potency": "inactive"}, {"smiles": "N#CC1(N=NC2(C#N)CCCCC2)CCCCC1", "Potency": "inactive"}, {"smiles": "C=C(C)C(=O)OCC(CC)CCCC", "note": "(centres undefined)", "Potency": "inactive"}, {"smiles": "O=C(CCN1CC1)OCC(CO)(COC(=O)CCN1CC1)COC(=O)CCN1CC1", "Potency": "inactive"}, {"smiles": "CCCCOC(=O)c1ccccc1C(=O)OCCCC", "Potency": "inactive"}, {"smiles": "CC(O)CN(CC(C)O)CC(C)O", "note": "(centres undefined)", "Potency": "inactive"}, {"smiles": "CN(N=O)C(N)=O", "Potency": "inactive"}, {"smiles": "CCOC(=O)c1cncn1C(C)c1ccccc1", "note": "(centres undefined)", "Potency": "inactive"}, {"smiles": "CCN(CC)c1ccccc1", "Potency": "inactive"}, {"smiles": "CCOc1nc(F)cc2nc(S(=O)(=O)Nc3c(Cl)cccc3Cl)nn12", "Potency": "inactive"}, {"smiles": "O=[N+]([O-])c1ccccc1O", "Potency": "inactive"}, {"smiles": "Nc1ccc(N=Nc2ccc(-c3ccc(N=Nc4c(S(=O)(=O)O)cc5cc(S(=O)(=O)O)c(N=Nc6ccccc6)c(O)c5c4N)cc3)cc2)c(N)c1", "Potency": "inactive"}, {"smiles": "c1ccc(P(c2ccccc2)c2ccccc2)cc1", "Potency": "inactive"}, {"smiles": "CCCCCBr", "Potency": "inactive"}, {"smiles": "c1ccc2c(c1)sc1ccccc12", "Potency": "inactive"}, {"smiles": "COc1ccc2c3c1O[C@H]1[C@H](O)CC[C@H]4[C@@H](C2)N(C)CC[C@@]341", "Potency": "inactive"}, {"smiles": "CN(C)CCc1c[nH]c2cccc(OP(=O)(O)O)c12", "Potency": "inactive"}, {"smiles": "CC(Cl)C(=O)O", "note": "(centres undefined)", "Potency": "inactive"}, {"smiles": "Clc1ccc(Cl)cc1", "Potency": "inactive"}, {"smiles": "FC(F)(F)c1ccc(Cl)cc1", "Potency": "inactive"}, {"smiles": "CCCCCCCCCBr", "Potency": "inactive"}, {"smiles": "COC(=O)NS(=O)(=O)c1ccc(N)cc1", "Potency": "inactive"}, {"smiles": "CC(O)CN1CCN(CC(=O)[O-])CCN(CC(=O)[O-])CCN(CC(=O)[O-])CC1.[Gd+3]", "note": "(centres undefined)", "Potency": "inactive"}, {"smiles": "Nc1cnn(-c2ccccc2)c(=O)c1Cl", "Potency": "inactive"}, {"smiles": "Cl[C@H]1OCCO[C@@H]1Cl", "Potency": "inactive"}, {"smiles": "O=[N+]([O-])c1cc(Cl)ccc1Cl", "Potency": "inactive"}, {"smiles": "c1nc[nH]n1", "Potency": "inactive"}, {"smiles": "COC[C@H](C)N(C(=O)CCl)c1c(C)csc1C", "Potency": "inactive"}, {"smiles": "CCC(=O)Nc1ccc(Cl)c(Cl)c1", "Potency": "inactive"}, {"smiles": "C=C(C)C(=O)OCC1CO1", "note": "(centres undefined)", "Potency": "inactive"}, {"smiles": "O=C(NC(=O)c1c(F)cccc1F)Nc1cc(Cl)c(OC(F)(F)C(F)C(F)(F)F)cc1Cl", "note": "(centres undefined)", "Potency": "inactive"}]}, {"biological_target": "5-hydroxytryptamine receptor 2A (Homo sapiens) (UniProt P28223)", "sequence (P28223 whole entry, looked up)": "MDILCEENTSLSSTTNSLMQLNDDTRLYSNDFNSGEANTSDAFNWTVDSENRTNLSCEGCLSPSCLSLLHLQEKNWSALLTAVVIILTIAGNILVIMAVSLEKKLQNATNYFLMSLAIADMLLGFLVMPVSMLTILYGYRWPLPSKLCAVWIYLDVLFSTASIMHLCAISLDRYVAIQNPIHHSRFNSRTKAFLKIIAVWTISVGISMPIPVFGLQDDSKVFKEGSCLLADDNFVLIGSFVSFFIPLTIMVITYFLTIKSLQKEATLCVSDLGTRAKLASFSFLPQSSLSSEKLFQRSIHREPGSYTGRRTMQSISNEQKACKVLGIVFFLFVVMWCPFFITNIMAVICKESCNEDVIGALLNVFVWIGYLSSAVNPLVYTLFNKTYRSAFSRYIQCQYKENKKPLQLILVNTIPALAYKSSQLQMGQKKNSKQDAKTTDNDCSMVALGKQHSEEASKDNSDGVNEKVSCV", "test": "5-hydroxytryptamine receptor 2A (HTR2A) small molecule antagonists, cell-based qHTS assay (AID 1963586); further: nearly all actives have a fitted effect of over 45% in size; further: potency means the concentration at half of the fitted maximal effect", "settings": "HTR2A-CHO cells, DOI-induced calcium flux, fluorescence; series mostly up to 61.5 µM", "outline": "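CHO cells stably expressing human HTR2A were plated for 18 h at 37 C, then loaded with calcium dye for 1 h. Compounds were preincubated 5 min at room temperature before DOI (4 nM solution) was added. Kinetic fluorescence was read for 3 min.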", "values": [{"smiles": "CC(C)[N+](C)(CCC(C(N)=O)(c1ccccc1)c1ccccc1)C(C)C", "Potency": "inactive"}, {"smiles": "O=C(Cl)CCl", "Potency": "inactive"}, {"smiles": "COC(=O)c1ccccc1N", "Potency": "inactive"}, {"smiles": "CN(C)NC(=O)CCC(=O)O", "Potency": "inactive"}, {"smiles": "CN(C)C(=O)C(c1ccccc1)c1ccccc1", "Potency": "inactive"}, {"smiles": "ClCc1ccccn1", "Potency": "inactive"}, {"smiles": "CCCOC(=O)c1ccccc1C(=O)OCCC", "Potency": "inactive"}, {"smiles": "Cc1ccc(N)c(N)c1", "Potency": "inactive"}, {"smiles": "N#CC1(N=NC2(C#N)CCCCC2)CCCCC1", "Potency": "inactive"}, {"smiles": "C=C(C)C(=O)OCC(CC)CCCC", "note": "(centres undefined)", "Potency": "inactive"}, {"smiles": "O=C(CCN1CC1)OCC(CO)(COC(=O)CCN1CC1)COC(=O)CCN1CC1", "Potency": "inactive"}, {"smiles": "CCCCOC(=O)c1ccccc1C(=O)OCCCC", "Potency": "inactive"}, {"smiles": "CC(O)CN(CC(C)O)CC(C)O", "note": "(centres undefined)", "Potency": "inactive"}, {"smiles": "CN(N=O)C(N)=O", "Potency": "inactive"}, {"smiles": "CCOC(=O)c1cncn1C(C)c1ccccc1", "note": "(centres undefined)", "Potency": "inactive"}, {"smiles": "CCN(CC)c1ccccc1", "Potency": "inactive"}, {"smiles": "CCOc1nc(F)cc2nc(S(=O)(=O)Nc3c(Cl)cccc3Cl)nn12", "Potency": "inactive"}, {"smiles": "O=[N+]([O-])c1ccccc1O", "Potency": "inactive"}, {"smiles": "Nc1ccc(N=Nc2ccc(-c3ccc(N=Nc4c(S(=O)(=O)O)cc5cc(S(=O)(=O)O)c(N=Nc6ccccc6)c(O)c5c4N)cc3)cc2)c(N)c1", "Potency": "inactive"}, {"smiles": "c1ccc(P(c2ccccc2)c2ccccc2)cc1", "Potency": "inactive"}, {"smiles": "CCCCCBr", "Potency": "inactive"}, {"smiles": "c1ccc2c(c1)sc1ccccc12", "Potency": "inactive"}, {"smiles": "COc1ccc2c3c1O[C@H]1[C@H](O)CC[C@H]4[C@@H](C2)N(C)CC[C@@]341", "Potency": "inactive"}, {"smiles": "CN(C)CCc1c[nH]c2cccc(OP(=O)(O)O)c12", "Potency": "73.5 nM (active)"}, {"smiles": "CC(Cl)C(=O)O", "note": "(centres undefined)", "Potency": "inactive"}, {"smiles": "Clc1ccc(Cl)cc1", "Potency": "inactive"}, {"smiles": "FC(F)(F)c1ccc(Cl)cc1", "Potency": "inactive"}, {"smiles": "CCCCCCCCCBr", "Potency": "inactive"}, {"smiles": "COC(=O)NS(=O)(=O)c1ccc(N)cc1", "Potency": "inactive"}, {"smiles": "CC(O)CN1CCN(CC(=O)[O-])CCN(CC(=O)[O-])CCN(CC(=O)[O-])CC1.[Gd+3]", "note": "(centres undefined)", "Potency": "inactive"}, {"smiles": "Nc1cnn(-c2ccccc2)c(=O)c1Cl", "Potency": "inactive"}, {"smiles": "Cl[C@H]1OCCO[C@@H]1Cl", "Potency": "inactive"}, {"smiles": "O=[N+]([O-])c1cc(Cl)ccc1Cl", "Potency": "inactive"}, {"smiles": "c1nc[nH]n1", "Potency": "inactive"}, {"smiles": "COC[C@H](C)N(C(=O)CCl)c1c(C)csc1C", "Potency": "inactive"}, {"smiles": "CCC(=O)Nc1ccc(Cl)c(Cl)c1", "Potency": "inactive"}, {"smiles": "C=C(C)C(=O)OCC1CO1", "note": "(centres undefined)", "Potency": "inactive"}, {"smiles": "O=C(NC(=O)c1c(F)cccc1F)Nc1cc(Cl)c(OC(F)(F)C(F)C(F)(F)F)cc1Cl", "note": "(centres undefined)", "Potency": "inactive"}]}]}
